High-throughput results deposited in PubChem by The Scripps Research Institute Molecular Screening Center.
CHO-K1 Ca antag: counter-screen for M1 antagonists: effect in parental CHO-K1 cells. ATP-induced calcium, Fluo-8 fluorescence. inhibition, % at 3 µM. 360,000 tested, 0.6% active. AID 602250;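 active = inhibition above a per-plate cutoff, the plate's mean sample inhibition plus 3 SD, cut at about 24% in these data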;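 note: 0% = DMSO plus EC80 ATP and 100% = DMSO alone without ATP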
CHRM1 PAM: human M1 muscarinic receptor positive allosteric modulators, primary screen, CHO-K1 cells, Fluo-8 calcium fluorescence, 1536-well; CHO-K1 hM1, ACh EC20; 0% = ACh EC20, 100% = maximal ACh; 360,000 tested, 0.088% active; activation, % at 3 µM; Muscarinic acetylcholine receptor M1 (Homo sapiens), P11229; in the data active = activation above about 19%, passing the limit was not always enough
Target sequence (P11229 whole entry, looked up): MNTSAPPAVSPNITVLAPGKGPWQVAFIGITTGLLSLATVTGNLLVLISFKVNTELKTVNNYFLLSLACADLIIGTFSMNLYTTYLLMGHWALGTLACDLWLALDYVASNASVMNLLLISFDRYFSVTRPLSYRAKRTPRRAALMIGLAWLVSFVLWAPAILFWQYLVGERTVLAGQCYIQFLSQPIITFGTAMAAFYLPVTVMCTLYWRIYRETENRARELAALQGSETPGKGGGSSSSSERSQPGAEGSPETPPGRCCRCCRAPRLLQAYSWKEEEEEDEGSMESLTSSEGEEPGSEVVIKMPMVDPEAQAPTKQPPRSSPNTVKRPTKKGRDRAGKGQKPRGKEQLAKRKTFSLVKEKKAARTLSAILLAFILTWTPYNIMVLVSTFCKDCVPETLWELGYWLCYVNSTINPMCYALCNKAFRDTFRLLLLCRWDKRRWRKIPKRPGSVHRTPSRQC
M1 ag parental: counter-screen for M1 agonists: effect in parental CHO-K1 cells | Fluo-8 calcium fluorescence; scaled to maximal ATP response, vehicle zero | activation, % at 3 µM | 360,000 tested, 0.48% active | AID 602248, 2012; in the data active = activation above about 15%;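 note: untransfected CHO-K1 host cells lacking M1 receptor as counterscreen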
CHRM1 agonist: human M1 muscarinic receptor agonists, primary screen, Fluo-8 calcium fluorescence, CHO-K1 cells, HTS | Muscarinic acetylcholine receptor M1 (Homo sapiens), P11229 | activation, % at 3 µM | AID 588814, 2011 | CHO-K1 hM1, agonist mode; 0% DMSO, 100% acetylcholine EC100 | 360,000 tested, 0.33% active;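 active = activation above the run's mean compound activation plus 3 SD, cut at about 16% in these data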;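 note: peak over basal fluorescence ratio within a 140 s kinetic read after compound addition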
M1 antag: human M1 muscarinic receptor antagonists, primary screen, CHO-K1 cells, Fluo-8 calcium fluorescence, 1536-well; inhibition, % at 3 µM; CHO-K1 hM1, ACh EC80 antagonist; AID 588852, 2011; Muscarinic acetylcholine receptor M1 (Homo sapiens), P11229; 360,000 tested, 1.3% active;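 active = percent inhibition above its own plate's cutoff, namely the mean of that plate's compound wells plus 3 SD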;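 note: peak over basal fluorescence ratio during 140 s after agonist addition; 0% = ACh EC80 plus DMSO and 100% = DMSO alone without agonist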
M1 PAM parental: nonselective calcium activators in parental CHO-K1 cells, primary screen, counter-screen for M1 PAM project, cell-based, Fluo-8 calcium fluorescence, full deck, 1536-well | ATP EC20; 0% at ATP EC20, 100% at ATP max | activation, % at 3 µM | 360,000 tested, 0.02% active | AID 602247, 2012;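 active = activation above the run cutoff, the mean activation of all test compounds plus 3 SD, cut at about 40% in these data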;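 note: peak over basal fluorescence ratio in a 140 s read after ATP addition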
An asterisk follows results filed as active; . = no result given. Rows were chosen to be rich in hits. Some 2.3% of all compounds tested hit in one or more screens of this group.

SMILES	CHO-K1 Ca antag	CHRM1 PAM	M1 ag parental	CHRM1 agonist	M1 antag	M1 PAM parental
Cc1ccc(N(C(=O)c2csnn2)C(C(=O)NC2CCCCC2)c2ccncc2)cc1 (centres undefined)	-7	-1	0	-3	0	-19
CN1CCC=C(C(=O)N2c3ccccc3Sc3ccc(Cl)cc32)C1	12	-27	1	-8	101*	-20
CCOc1ccccc1NC(=O)CCS(=O)(=O)c1ccc(Br)cc1	-5	8	0	-2	-9	2
O=C(Nc1ccc(Br)cc1)c1cccc(S(=O)(=O)Nc2cnc3ccccc3c2)c1	16	-7	6	1	18	-7
CCOc1ccc(N2C(=O)/C(=C/c3ccco3)N(C)C2=S)cc1	27*	-8	-1	-2	13	-17
N#Cc1ccsc1NC(=O)CCc1ccccc1	-10	7	1	-2	-6	16
COC(=O)[C@H](Cc1c[nH]c2ccccc12)NC(=O)CCCc1c[nH]c2ccccc12	3	2	16*	2	0	12
COc1cccc(C(=O)/C=C2\Sc3ccccc3N2C)c1	24*	12	0	-4	1	-11
O=C(CN1CCC(O)CC1)N1c2ccccc2C=Cc2ccccc21	-8	-24	1	-10	47*	13
CCN1CCN(c2ccc(NC(=O)COc3ccccc3Cl)cc2)CC1	3	-15	0	-5	32*	-5
O=C(Nc1ccc(N2CCCC2)cc1)c1cc(Cl)ccc1Cl	-3	-26	0	-9	36*	1
Cc1cc2c(cn1)C(CCC#N)(CCC#N)c1ccccc1-2	-2	7	1	-2	-16	0
CCOC(=O)c1csc(NC(=O)c2ccc(S(=O)(=O)N(CC)CC)cc2)n1	-10	7	15*	-2	-5	14
CC(C)Oc1cccc(C(=O)C2CCCN(Cc3ccc(Oc4ncccn4)cc3)C2)c1 (centres undefined)	-10	-28	1	-9	83*	-7
O=C1CCCN1C(=O)CSc1ccc2ccccc2n1	1	-1	0	-3	-1	-8
C[C@H]1CN([C@@H](C)CO)C(=O)c2cc(NC(=O)c3ccncc3)ccc2O[C@H]1CN(C)Cc1ccc(C(=O)O)cc1	-13	16	1	0	-10	14
Cc1c(NC(=O)/C(=C/c2cccs2)c2cccs2)c(=O)n(-c2ccccc2)n1C	-7	-27	0	-11	54*	11
COCCn1c2nc(=O)n(-c3ccccc3)c(=O)c-2nc2ccccc21	10	-22	73*	56*	18	8
O=C(CN1CCN(c2ccccc2O)CC1)Nc1ccccc1C(=O)NCCc1ccccc1	3	-12	7	-2	29	-3
COc1ccccc1CNC(=O)C1CCCC1	-8	-4	0	-1	6	-16
CCCCN(C(=O)CSc1nc2ccccc2n1CC)C1CCS(=O)(=O)C1 (centres undefined)	-13	0	1	-6	-2	16
COc1ccc(/C=C2\SC(=O)NC2=S)cc1OC	11	-9	21*	7	15	12
CC(C)c1ccc(NC2CCCN(C(=O)CCn3cnnn3)C2)cc1 (centres undefined)	-8	15	1	-2	-15	1
COc1cccc(CN2CCN(C(=O)Nc3ccc([N+](=O)[O-])cc3)CC2)c1	3	-10	1	-3	31*	-11
COc1ccc(C2SCC(=O)N2c2ccc(OC)cc2)cc1 (centres undefined)	2	7	0	-3	-4	-18
SMILES	CHO-K1 Ca antag	CHRM1 PAM	M1 ag parental	CHRM1 agonist	M1 antag	M1 PAM parental
COc1ccc(CCn2c(C)cc(C(=O)CSc3nnnn3-c3ccccc3)c2C)cc1	24*	-2	-1	-4	6	-8
OCC1(Cc2ccccc2F)CCCN(CCc2ccccc2)C1 (centres undefined)	-2	-25	0	-10	31*	-9
O=C1Nc2ccc(Br)cc2/C1=C/C(=O)c1ccc2c(c1)OCO2	12	8	2	10	15	-1
FC(F)Oc1ccc(NC(=S)NC2CCCCCCC2)cc1	8	-24	14	-6	34*	0
N#CCCN1CCN(CCC#N)c2ccccc21	-4	0	0	0	2	-1
Nn1c(SCC(=O)Nc2nccs2)nnc1-c1ccccn1	8	6	1	1	-8	-4
CCCCn1c(N)c(N(CCC(C)C)C(=O)Cc2ccc(S(=O)(=O)N3CCOCC3)s2)c(=O)[nH]c1=O	2	5	0	-3	-6	-5
CSc1ccc(CN2CCC(C)(Oc3ccc(-n4ccnc4)cc3)C2)cc1 (centres undefined)	-8	-29	5	-8	58*	-3
COc1ccc(C2c3c(-c4cc(Cl)c(C)cc4O)n[nH]c3C(=O)N2Cc2cccnc2)cc1OC (centres undefined)	2	-21	0	-6	80*	12
COc1ccc(Nc2nc(Nc3ccc(OC)cc3)nc(-n3[nH]c(=O)c(C)c3C)n2)cc1	12	-7	3	-3	33*	7
N#CC1=C2SCCN2C(=O)C(C#N)C12CCCCC2 (centres undefined)	25*	-3	0	-4	10	-8
CSc1cccc(NC(=O)Nc2ccc(Cl)cc2)c1	26*	-11	12	3	19	-3
COc1ccc(COc2cc(-c3cccc(OC)c3)nc3ccc(NC(=O)c4ccc(C)cc4)cc23)cc1	-6	-6	3	-2	14	8
COc1ccccc1CNCc1ccc(OC)c2ccccc12	-6	-1	5	1	-1	5
S=C(NCc1cccs1)Nc1cc(Cl)cc(Cl)c1	16	-20	14	2	43*	3
Cc1ccc(-c2csc(N(CCCN3CCOCC3)C(=O)c3ccco3)n2)cc1	-15	-14	5	-7	15	1
C#CCN1C(=O)S/C(=C/C=C/c2ccc(N(C)C)cc2)C1=O	13	-18	9	36*	47*	3
